Bioassay records (PubChem)
IL-1B inflam inh = inhibitors of inflammasome signaling (IL-1 beta secretion); THP-1 LPS/ATP IL-1B secretion, AlphaLISA, 16 h; hits give low values; activity change, % at 57.5 µM; 360,000 tested, 4.7% active; AID 743279; in the data active = activity change below about -50%; inconclusive = mostly about -30% to -49%
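THP-1 cells pretreated 1 hr with compounds (up to 57.5 uM final), then stimulated with LPS (250 ng/mL final) plus ATP (1.25 mM final); secreted IL-1B measured by AlphaLISA after 16 hr, decreased signal indicating inhibition.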
12-LOX inh = blocks human arachidonate 12S-lipoxygenase. AID 1671190. 580,000 tested, 1.1% active. P18054. purified 12hLO, xylenol orange hydroperoxide absorbance. Potency, µM (doses to about 108 µM), for inactives: at the top dose activity change, negative = inhibition, most hits filed as inhibitors; note: potency is the fitted concentration of half-maximal effect
Target sequence (P18054 whole entry, looked up): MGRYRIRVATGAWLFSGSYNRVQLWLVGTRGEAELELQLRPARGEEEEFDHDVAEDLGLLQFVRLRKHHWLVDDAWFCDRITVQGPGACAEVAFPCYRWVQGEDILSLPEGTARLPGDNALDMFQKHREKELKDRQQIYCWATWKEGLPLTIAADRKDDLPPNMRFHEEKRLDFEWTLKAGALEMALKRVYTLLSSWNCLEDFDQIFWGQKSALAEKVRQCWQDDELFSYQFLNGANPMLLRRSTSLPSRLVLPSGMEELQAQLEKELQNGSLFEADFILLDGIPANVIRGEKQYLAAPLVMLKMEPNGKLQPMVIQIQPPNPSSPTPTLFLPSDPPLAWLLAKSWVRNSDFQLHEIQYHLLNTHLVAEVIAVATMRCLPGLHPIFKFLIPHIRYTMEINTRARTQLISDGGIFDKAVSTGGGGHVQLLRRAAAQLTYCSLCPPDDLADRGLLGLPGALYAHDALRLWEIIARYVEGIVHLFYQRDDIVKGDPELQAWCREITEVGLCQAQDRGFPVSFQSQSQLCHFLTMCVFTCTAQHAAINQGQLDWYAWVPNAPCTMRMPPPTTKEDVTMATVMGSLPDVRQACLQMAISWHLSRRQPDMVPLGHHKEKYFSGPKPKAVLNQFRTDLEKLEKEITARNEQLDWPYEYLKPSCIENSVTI
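Purified human 12hLO (150 nM final) in 25 mM Hepes, 0.01% Triton X-100, pH 7.0 was preincubated 15 min at room temperature with compound. Then 40 uM arachidonic acid was added, 30 min. Hydroperoxide was read by Fe-XO absorbance ratio 573/405 nm.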
HT1080 IDH1KD tx = toxicity to HT-1080 IDH1 knockdown cells (counter line); HT-1080 IDH1 knockdown viability, ATP luminescence, 48 h; Potency, µM (doses to about 46.1 µM), inactives show at the highest dose activity, negative = toxicity, usual class: cytotoxic; 360,000 tested, 2% active; AID 686971;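 note: potency is the fitted concentration of half-maximal effect; 0% = DMSO wells and -100% = cell-free medium wells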
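Luminescent ATP read-out (CellTiter-Glo, 10 min at room temperature) after 48 h compound exposure at 37 °C gave viability of IDH1-knockdown HT-1080 cells. Activity was normalised to DMSO and cell-free wells, then fitted as concentration-response curves.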
TDP1 cell noCPT = qHTS for Inhibitors of human tyrosyl-DNA phosphodiesterase 1 (TDP1): qHTS in cells in absence of CPT; DT40 Tdp1-/- hTDP1 cells, no CPT, ATP luminescence, 48 h; Potency, µM (series often up to 46.2 µM), without a hit: top-dose activity change, negative = growth inhibition, actives largely listed as inhibitors; 420,000 tested, 15% active; AID 686978, 2013; note: potency is the fitted concentration of half-maximal effect; nearly all actives have a fitted effect of over 55% in size
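No-CPT arm: Tdp1-/-;hTDP1 DT40 cells (400/well) plus compounds, incubated ≥48 hr at 37 °C. Readout CellTiter-Glo luminescence.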
HT1080NT lethal = kills 2HG-producing HT-1080-NT fibrosarcoma cells | HT-1080-NT fibrosarcoma viability, CellTiter-Glo ATP luminescence, 48 h | Potency, µM (titrated, usually from 46.1 µM), for inactives: at the top dose activity, negative = less viability, usual class: cytotoxic | 360,000 tested, 1.6% active;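 note: NT is the 2HG producing partner of a matched IDH1 knockdown line; potency is the fitted concentration of half-maximal effect; 0% = DMSO-treated cells and -100% = media-only wells without cells; nearly all actives have a fitted effect of over 55% in size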
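HT-1080-NT; 750 cells/well; 5% FBS RPMI; 48 h compound, 37 degrees C; CellTiter-Glo luminescence; curve fitting and curve-class assignment.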
TDP1 cell CPT = DT40-hTDP1 cell growth loss with CPT. 420,000 tested, 12% active. Potency, µM (highest dose often 46.2 µM), without a hit: at the top dose activity change, negative = growth inhibition, usual class: inhibitors. AID 686979. chicken DT40 Tdp1-/-;hTDP1 cells + 20 nM CPT, ATP luminescence, 48 h; note: potency is the fitted concentration of half-maximal effect; nearly all actives have a fitted effect of over 55% in size
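Chicken DT40 Tdp1-/- cells complemented with human TDP1, 400 cells/well, exposed to compounds plus 20 nM camptothecin for at least 48 h at 37 C; viability read as ATP content by CellTiter-Glo luminescence.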
Numbers without * were called inactive; i = inactive; u = inconclusive; x = no result given; [ ] = remark or other dose. This excerpt belongs to a sample that is enriched for hits. Unless noted, calls come from the whole dose curve; as a rule, active = well fitted curve in the direction sought with a large enough effect; inconclusive = small, poorly fitted or top-dose-only effect, or another doubt; inactive = no such curve, though single readings can be large; an effect the other way counts as inactive or inconclusive. Unless noted, % is set by controls: 0 for no effect and ±100 for the full control effect.

SMILES	IL-1B inflam inh	12-LOX inh	HT1080 IDH1KD tx	TDP1 cell noCPT	HT1080NT lethal	TDP1 cell CPT
O=C1C=C(Nc2ccc(Cl)cc2Cl)CC(c2ccco2)C1 (stereo unspecified)	-2.0	u	2.31µM*	4.11µM*	3.66µM*	3.66µM*
COc1ccccc1N(CC(=O)N1CCN(c2ccccc2)CC1)S(=O)(=O)c1ccc(C)cc1	-7.9	-1.6%	-1.1%	u	5.1%	18.4µM*
Cc1ccc(NC(=O)COc2ccc(Br)cc2CO)cc1S(=O)(=O)N1CCOCC1	-28.5	416.5%	-1.3%	18.4µM*	-4.3%	u
CCC(C)NC(=O)CSc1ccc(S(=O)(=O)N2CCN(Cc3ccccc3)CC2)cn1 (stereo unspecified)	-0.4	-10.1%	0.0%	29.1µM*	-6.9%	u
CCCCC(c1nc2ccccc2[nH]1)n1c(-c2ccccc2)nc2cc(C)c(C)cc21 (stereo unspecified)	0.0	-6.1%	17.6%	23.1µM*	19.6%	14.6µM*
COc1cc2nc(NC3CCN(Cc4ccccc4)CC3)nc(N3CCCN(C)CC3)c2cc1OC	x	x	2.82µM*	5.01µM*	6.31µM*	5.01µM*
CN(CCCNC(=O)c1cc2c(Cl)nc3ccccc3c2s1)Cc1ccccc1	-81.6*	u	16.4µM*	20.6µM*	16.4µM*	14.6µM*
Cc1cc(C)c2c(N)c(C(=O)N3CCCCCC3)sc2n1	-17.3	-19.9%	1.6%	-24.1%	7.8%	14.6µM*
O=C(COC(=O)c1cc(=O)c2ccccc2o1)Nc1cccc(Br)c1	x	-24.4%	x	x	x	x
CC(C)CNC(=O)C1(C)CCCN1C(=O)C(C)(C)Oc1ccc(Cl)cc1 (stereo unspecified)	41.7	-1.3%	8.8%	16.4µM*	5.0%	u
Cc1ccc(NC(=O)CSc2nc3ccccc3c3nc4ccccc4n23)cc1	43.7	5.2%	0.282µM*	0.581µM*	0.398µM*	0.651µM*
CCN(CC)S(=O)(=O)c1cccc(-c2cn3cc(C)ccc3n2)c1	-21.9	11.3%	-28.5%	18.4µM*	-15.9%	20.6µM*
COc1cccc(NCc2cc(=O)n3[nH]c(-c4ccc(C)cc4)nc3n2)c1	x	39.8µM*	x	x	x	x
CC(=O)c1ccc(N2CCN(C(=O)c3ccc(Cn4c(=O)[nH]c5ccccc5c4=O)cc3)CC2)cc1	x	-15.4%	x	16.4µM*	x	10.3µM*
C=CCSC1=N/C(=C\c2sccc2C)C(=O)S1	-21.0	0.0%	5.3%	-0.1%	-1.0%	1.1%
CC(C)[C@]1(O)CN(C(=O)Cn2[nH]c3ccccc3c2=O)C[C@H]1C	x	-1.0%	x	x	x	x
CN1CCN(c2ncnc3c2c(-c2ccccc2)cn3-c2ccc(F)cc2)CC1	-206.9*	-28.7%	23.1µM*	5.17µM*	23.1µM*	18.4µM*
CSc1ccc(CN(C)C(=O)c2cccc(S(=O)(=O)NCc3ccccc3)c2)cc1	0.0	4.1%	-15.8%	u	-2.1%	u
C#CCOCCOCCOCCNc1nc(N2CCN(C(=O)CCCCCCCCCCNC(=O)[C@H]([C@@H](C)CC)n3cc(CCCCCN)nn3)CC2)nc(N2CCN(C(=O)CCCCCCCCCCNC(=O)[C@H](CO)n3cc(CCCCCN)nn3)CC2)n1	-82.8*	x	u	u	u	u
COC(=O)c1c(NC(=O)c2c(-c3c(Cl)cccc3Cl)noc2C)sc(C)c1C	x	-1.6%	x	x	x	x
c1ccc(-c2csc(Nc3cccnc3)n2)nc1	-2.4	27.6%	u	u	-13.8%	u
N#CCSc1ccnc(SCC#N)n1	x	-2.1%	x	x	x	x
Cc1ccc(-c2nn(C)c(=O)c3ccccc23)cc1CNC(=O)c1ccc(Cl)cc1	x	-8.4%	x	x	x	x
COC(=O)c1ccc(COC(=O)c2c3c(nc4ccccc24)CCC3)o1	x	2.9%	x	x	x	x
Cc1ccc(NC(=S)N(C)C(c2ccccc2)c2ccccc2)cc1C	-1.5	0.0%	-1.4%	23.1µM*	u	u
SMILES	IL-1B inflam inh	12-LOX inh	HT1080 IDH1KD tx	TDP1 cell noCPT	HT1080NT lethal	TDP1 cell CPT
Nc1cc(-n2cccc2)ccc1Cl	x	-4.9%	x	x	x	x
O=C(Nc1ccc(Br)cc1)c1cccc(N2C(=O)CCC2=O)c1	0.3	1.1%	-8.0%	-14.6%	-8.3%	0.2%
CN1CCN(C(CNC(=O)C(=O)Nc2ccccc2C#N)c2ccc3c(c2)OCO3)CC1 (stereo unspecified)	x	1.3%	x	1.3%	x	5.2%
C=C(C)[C@@H]1CC[C@@H](C)C[C@@H]1O	x	14.7%[176 µM]	x	x	x	x
CCOC(=O)Cc1csc(/N=C/c2c(O)n(-c3ccc(C)c(C)c3)c(=O)c3ccccc23)n1	-6.9	10.1%	21.5%	u	6.5%	20.6µM*
O=C1C=C(NCc2ccc(Cl)cc2)CC(c2ccco2)C1 (stereo unspecified)	-2.1	0.0%	u	u	-28.6%	23.1µM*
COC(=O)c1c(C)[nH]c(O)c1C=Nc1ccc(Oc2ccccc2)cc1	-15.2	-14.5%	u	u	-5.9%	-23.7%
CCOc1ccc(NS(=O)(=O)c2cc(C(=O)N3CCCC3)ccc2Cl)cc1	12.3	u	-4.8%	-28.9%	-0.4%	-23.4%
COc1cc2nc(N3CCCN(C)CC3)nc(NC3CCNCC3)c2cc1OC	x	x	12.1%	12.6µM*	-3.8%	11.2µM*
CCc1nnsc1C(=O)NC(C)c1ccc(SC)cc1 (stereo unspecified)	x	4.6%	x	x	x	x
Cc1ccccc1Cn1cnc(NC(=O)c2ccn(COc3ccc(F)cc3F)n2)n1	x	11.8%	x	x	x	x
CCCOc1ccc(Br)cc1/C=N/NC(=O)c1cc(OC)c(OC)c(OC)c1	i	3.3%	2.8%	-12.3%	-5.6%	3.5%
O=C(CSc1nnc2ccc(-c3ccc(Br)cc3)nn12)NCC1CCCO1 (stereo unspecified)	u	-25.7%	-0.9%	u	-10.2%	20.6µM*
Cc1ccccc1NC(=O)c1cc2ccccc2o1	0.6	-6.2%	-9.4%	-6.8%	-13.9%	-19.1%
COc1ccc(OC)c(NC(=O)Nc2nnc(N(C)C3CCCCC3)s2)c1	x	54.5%	x	x	x	x
O=C(c1cc(-c2ccccn2)nc2ccccc12)N1CCOCC1	x	-8.7%	x	x	x	x
O=c1c(Cl)c(N2CCN(c3ccccc3)CC2)cnn1C12CC3CC(CC(C3)C1)C2	5.8	-15.0%	u	23.1µM*	u	25.9µM*
O=C1Nc2cc(C(=O)N3CCc4ccccc4C3)ccc2S/C1=C\c1ccccc1	-4.6	-8.4%	5.3%	0.2%	9.0%	7.9%
COc1ccccc1N1CCN(CC(=O)c2ccc(F)cc2)CC1	25.0	1.12µM*	6.5%	-22.2%	1.7%	-21.0%
Cc1ccc(S(=O)(=O)n2nccc2-c2c(-c3ccccc3)noc2C)cc1	x	92.8%	u	18.4µM*	u	u
